Assay results reported in PubChem BioAssay (NCATS).
Results filed as inconclusive are left out. The source made the active and inactive calls. Unless noted, calls come from the whole dose curve; as a rule, active = well fitted curve in either direction with a large enough effect (not every such curve was filed as active); inconclusive = small, poorly fitted or top-dose-only effect, or another doubt; inactive = flat fitted curve, though single readings scatter.

What was measured:
[1] = target: Lysosomal acid glucosylceramidase (Homo sapiens) (UniProt P04062); assay: Glucocerebrosidase-p2 (AID 348; in the data active = potency below about 10 µM; note: potency is the fitted concentration of half-maximal effect); settings: purified GBA, blue fluorogenic substrate, 40 min
Lysosomal acid glucosylceramidase (Homo sapiens), sequence (P04062 whole entry, looked up): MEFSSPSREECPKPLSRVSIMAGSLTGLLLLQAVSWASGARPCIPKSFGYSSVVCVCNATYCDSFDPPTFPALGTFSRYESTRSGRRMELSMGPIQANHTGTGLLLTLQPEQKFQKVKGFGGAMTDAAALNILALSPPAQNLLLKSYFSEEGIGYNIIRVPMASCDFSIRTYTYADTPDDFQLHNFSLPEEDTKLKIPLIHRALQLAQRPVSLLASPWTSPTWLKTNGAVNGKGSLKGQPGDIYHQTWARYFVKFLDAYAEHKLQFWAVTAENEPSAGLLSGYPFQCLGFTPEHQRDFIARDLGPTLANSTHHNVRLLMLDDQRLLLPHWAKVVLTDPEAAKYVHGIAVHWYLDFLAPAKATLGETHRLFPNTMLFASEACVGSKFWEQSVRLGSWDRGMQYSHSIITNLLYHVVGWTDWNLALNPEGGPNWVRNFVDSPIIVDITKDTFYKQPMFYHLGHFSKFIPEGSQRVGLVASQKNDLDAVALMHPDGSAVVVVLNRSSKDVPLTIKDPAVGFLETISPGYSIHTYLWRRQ
Outline: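 Compounds titrated from 0.6 nM upwards against 0.2 nM enzyme in pH 5.9 citric acid/KH2PO4, taurocholate, tween-20; blue fluorogenic substrate 80 uM, 40 min room temperature, stopped and read Ex 365/Em 440 for AC50.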

[2] = AP1 Signaling Pathway (AID 357); settings: ME-180 AP-1-bla reporter, EGF-induced, beta-lactamase ratio, 5 h; at 7.69 µM (top of the series) unless noted;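 note: ME-180 reporter cells stimulated with EGF at its EC50 level; % is set by controls: 0 for no effect and ±100 for the full control effect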
Outline: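 Modulation of EGF-driven AP-1 transcription was assessed with a beta-lactamase reporter in ME-180 cells. Compound and EC50 EGF were co-incubated 5 hours at 37 °C before 2.5-hour CCF4 loading at room temperature and dual-emission reading.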

[3] = target: Cytochrome P450 1A2 (Homo sapiens) (UniProt P05177); assay: p450-cyp1a2 (AID 410; calls by dose curve; note: potency is the fitted concentration of half-maximal effect;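 for activity change, negative = inhibition: -100% = full effect of reference inhibitor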); settings: recombinant CYP1A2, luciferin-ME demethylation, luminescence; series mostly up to 57 µM
Cytochrome P450 1A2 (Homo sapiens), sequence (P05177 whole entry, looked up): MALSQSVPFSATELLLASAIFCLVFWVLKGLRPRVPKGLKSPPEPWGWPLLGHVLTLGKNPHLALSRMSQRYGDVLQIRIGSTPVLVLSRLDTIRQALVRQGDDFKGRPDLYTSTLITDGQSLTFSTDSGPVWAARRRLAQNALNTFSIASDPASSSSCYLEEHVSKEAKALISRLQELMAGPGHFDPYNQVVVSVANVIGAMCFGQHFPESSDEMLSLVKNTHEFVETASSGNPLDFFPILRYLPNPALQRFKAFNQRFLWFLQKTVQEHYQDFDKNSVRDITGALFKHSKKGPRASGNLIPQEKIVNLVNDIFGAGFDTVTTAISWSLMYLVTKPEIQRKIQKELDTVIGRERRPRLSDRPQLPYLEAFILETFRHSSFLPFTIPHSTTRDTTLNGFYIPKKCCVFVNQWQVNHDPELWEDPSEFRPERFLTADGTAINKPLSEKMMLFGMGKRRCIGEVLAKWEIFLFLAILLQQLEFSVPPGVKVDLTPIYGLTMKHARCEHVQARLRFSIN
Outline: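 Inhibition was calculated relative to 57 uM furafylline (full inhibition). The reaction used human CYP1A2 at 20nM with Luciferin-ME at its Km, 100uM, driven by an NADPH-regenerating system for 60 min at room temperature.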

[4] = Stat Signaling Pathway (AID 446); settings: ME-180 SIE beta-lactamase reporter, IL-6 stimulated, 5 h; at 7.69 µM (top of the series) unless noted;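 note: ME-180 cervical cancer cells given 40 pM IL-6 alongside compound; SIE-controlled beta-lactamase reporter measured as 460/530 nm FRET emission ratio; % is set by controls: 0 for no effect and ±100 for the full control effect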
Outline: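 ME-180 cells carrying a SIE-driven beta-lactamase reporter are stimulated with 40 pM IL-6 for 5 h at 37C in the presence of compound. The 460/530 nm FRET substrate ratio is read after 2.5 h at RT. Data are normalised to 300 pM IL-6 and to 125 nM JAK inhibitor controls.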

[5] = target: Glucocorticoid receptor (Homo sapiens) (UniProt P04150); assay: GR-EFC Redistribution (AID 451; calls by dose curve; note: potency is the fitted concentration of half-maximal effect); settings: CHO-K1 GR-EFC translocation, beta-gal luminescence, 2 h
Glucocorticoid receptor (Homo sapiens), sequence (P04150 whole entry, looked up, the tested form may be a part): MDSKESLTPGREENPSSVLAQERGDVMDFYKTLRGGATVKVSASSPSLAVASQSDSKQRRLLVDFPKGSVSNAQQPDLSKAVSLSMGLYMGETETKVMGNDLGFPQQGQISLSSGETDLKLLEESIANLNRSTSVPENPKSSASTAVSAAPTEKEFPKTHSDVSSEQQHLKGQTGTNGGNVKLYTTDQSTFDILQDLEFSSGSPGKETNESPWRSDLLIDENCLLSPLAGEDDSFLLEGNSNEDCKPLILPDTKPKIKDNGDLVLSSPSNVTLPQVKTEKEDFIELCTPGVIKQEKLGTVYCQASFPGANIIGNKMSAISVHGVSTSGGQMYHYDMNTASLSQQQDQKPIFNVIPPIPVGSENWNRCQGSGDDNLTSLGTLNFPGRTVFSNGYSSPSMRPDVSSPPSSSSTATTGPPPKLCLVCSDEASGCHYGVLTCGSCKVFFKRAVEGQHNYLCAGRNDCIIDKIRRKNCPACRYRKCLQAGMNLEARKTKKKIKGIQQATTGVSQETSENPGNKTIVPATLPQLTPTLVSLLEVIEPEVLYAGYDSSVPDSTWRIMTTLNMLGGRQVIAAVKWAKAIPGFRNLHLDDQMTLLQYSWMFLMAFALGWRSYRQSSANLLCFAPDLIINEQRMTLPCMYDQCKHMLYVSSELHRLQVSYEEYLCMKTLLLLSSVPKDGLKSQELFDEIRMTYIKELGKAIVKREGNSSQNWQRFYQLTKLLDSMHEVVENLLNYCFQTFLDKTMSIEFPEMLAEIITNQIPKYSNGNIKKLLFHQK
Outline: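 CHO-K1 cells expressing nuclear EA and GR-ED fragments of b-gal; compounds titrated up to 46 uM final, 2 h at 37 C. GR nuclear translocation read as complemented b-gal luminescence after 1 h RT detection.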

[6] = target: Mitogen-activated protein kinase 10 (Mus musculus) (UniProt Q61831); assay: JNK3 AlphaScreen Assay (AID 530); settings: JNK3 lysate, c-Jun phosphorylation; series mostly up to 57.1 µM;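 note: kinase came from lysate of stimulated human HepG2 cells; signal reports phosphorylation of biotinylated GST-cJun 1-79 at Ser73 with 10 µM ATP; % is set by controls: 0 for no effect and ±100 for the full control effect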
Outline: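 qHTS format: compounds tested as titrations against IL-1beta/TNF-alpha-activated HepG2 lysate JNK3 with biotin-GST-cJun substrate and 10 uM ATP at room temperature. Loss of anti-phospho-cJun AlphaScreen signal indicates inhibition.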

[7] = target: 3',5'-cyclic-AMP phosphodiesterase 4B (Homo sapiens) (UniProt Q07343); assay: qHTS Assay for Inhibitors of PDE-IV (AID 607; active = well fitted activation curve with a large enough effect in the main read-out, with a control signal flat, not every such curve was filed as active; note: % of control where 0% means no effect); settings: HEK293 ACTOne CNG channel cells, membrane potential fluorescence; series mostly up to 22.9 µM
3',5'-cyclic-AMP phosphodiesterase 4B (Homo sapiens), sequence (Q07343 whole entry, looked up): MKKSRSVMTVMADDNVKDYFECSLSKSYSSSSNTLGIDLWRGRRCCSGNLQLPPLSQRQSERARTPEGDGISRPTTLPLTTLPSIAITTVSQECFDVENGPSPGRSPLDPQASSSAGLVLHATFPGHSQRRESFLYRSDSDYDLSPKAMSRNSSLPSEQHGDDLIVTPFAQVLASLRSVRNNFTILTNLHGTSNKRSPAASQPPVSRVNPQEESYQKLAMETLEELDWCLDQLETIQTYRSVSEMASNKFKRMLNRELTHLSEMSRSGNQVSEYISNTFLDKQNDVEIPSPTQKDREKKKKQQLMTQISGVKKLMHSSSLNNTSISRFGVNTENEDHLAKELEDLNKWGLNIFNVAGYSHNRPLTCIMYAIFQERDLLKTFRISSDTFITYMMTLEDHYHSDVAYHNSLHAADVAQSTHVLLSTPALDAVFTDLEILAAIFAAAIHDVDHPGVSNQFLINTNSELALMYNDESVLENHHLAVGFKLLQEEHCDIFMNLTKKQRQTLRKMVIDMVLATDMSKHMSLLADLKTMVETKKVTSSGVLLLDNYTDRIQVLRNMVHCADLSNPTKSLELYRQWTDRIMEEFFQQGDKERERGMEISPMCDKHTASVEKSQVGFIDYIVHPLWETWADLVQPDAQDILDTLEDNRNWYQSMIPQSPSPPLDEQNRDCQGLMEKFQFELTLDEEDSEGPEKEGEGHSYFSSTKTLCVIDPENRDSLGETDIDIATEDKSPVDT
Outline: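 HEK293 ACTOne cells with CNG channel (1000/well), endogenous PDE4; membrane potential dye, compounds up to 22.9 uM final. Fluorescence Ex 535/Em 590; RO 20-1724 (100 uM final) as reference.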

[8] = target: Cytochrome P450 2C9 (Homo sapiens) (UniProt P11712); assay: qHTS Assay for Inhibitors and Substrates of Cytochrome P450 2C9 (AID 883; active = well fitted curve in the direction sought with a large enough effect; an effect the other way counts as inactive or inconclusive; note: potency is the fitted concentration of half-maximal effect; nearly all actives have a fitted effect of over 60% in size); settings: recombinant CYP2C9, luciferin-H luminescence, 60 min; series mostly up to 57.1 µM
Cytochrome P450 2C9 (Homo sapiens), sequence (P11712 whole entry, looked up): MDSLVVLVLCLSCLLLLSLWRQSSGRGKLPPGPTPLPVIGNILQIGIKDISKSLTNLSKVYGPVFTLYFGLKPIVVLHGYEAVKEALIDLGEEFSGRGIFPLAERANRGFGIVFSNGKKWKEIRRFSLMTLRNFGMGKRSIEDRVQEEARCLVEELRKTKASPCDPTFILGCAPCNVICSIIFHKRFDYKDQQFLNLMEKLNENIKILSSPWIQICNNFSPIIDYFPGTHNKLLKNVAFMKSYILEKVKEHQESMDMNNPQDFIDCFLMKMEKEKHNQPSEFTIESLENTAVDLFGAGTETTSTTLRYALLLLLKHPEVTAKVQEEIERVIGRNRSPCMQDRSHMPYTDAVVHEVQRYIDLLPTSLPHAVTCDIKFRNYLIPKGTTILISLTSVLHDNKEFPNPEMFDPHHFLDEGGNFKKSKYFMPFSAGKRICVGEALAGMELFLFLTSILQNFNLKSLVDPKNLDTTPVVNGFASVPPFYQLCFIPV
Outline: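 Human CYP2C9 (10nM) with Luciferin-H at 100uM (its KM) in 25mM KPO4; compound preincubated 10 min at 37C, then NADPH regeneration for 60 min at 37C. Luciferin read by luminescence after detection reagent; normalized to 57uM sulphaphenazole as full inhibition.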

[9] = target: Cytochrome P450 3A4 (Homo sapiens) (UniProt P08684); assay: qHTS Assay for Inhibitors and Substrates of Cytochrome P450 3A4 (AID 884; active = well fitted curve in the direction sought with a large enough effect; an effect the other way counts as inactive or inconclusive; note: potency is the fitted concentration of half-maximal effect; nearly all actives have a fitted effect of over 50% in size); settings: recombinant CYP3A4, Luciferin-PPXE luminescence; series mostly up to 57.1 µM
Cytochrome P450 3A4 (Homo sapiens), sequence (P08684 whole entry, looked up): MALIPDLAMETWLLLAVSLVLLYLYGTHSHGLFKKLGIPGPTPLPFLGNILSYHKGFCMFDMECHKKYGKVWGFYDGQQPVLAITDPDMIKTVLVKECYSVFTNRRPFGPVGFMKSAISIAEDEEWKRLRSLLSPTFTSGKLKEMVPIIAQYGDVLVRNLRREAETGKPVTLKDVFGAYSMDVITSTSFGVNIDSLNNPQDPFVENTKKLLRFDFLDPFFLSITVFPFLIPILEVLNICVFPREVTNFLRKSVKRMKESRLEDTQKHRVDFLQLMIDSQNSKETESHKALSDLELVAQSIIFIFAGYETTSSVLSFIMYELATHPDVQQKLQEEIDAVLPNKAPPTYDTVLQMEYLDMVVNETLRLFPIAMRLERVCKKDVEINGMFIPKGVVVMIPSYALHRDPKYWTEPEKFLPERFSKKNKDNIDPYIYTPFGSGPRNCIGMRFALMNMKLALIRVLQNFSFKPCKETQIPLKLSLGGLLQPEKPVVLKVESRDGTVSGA
Outline: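 20 nM human CYP3A4 with 25 uM Luciferin-PPXE (at KM) in 200 mM KPO4, preincubated 10 min with compound; NADPH regeneration started a 60 min RT reaction. Luciferin detected by luminescence, normalized to 57 uM ketoconazole as full inhibition.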

[10] = target: Cytochrome P450 3A4 (Homo sapiens) (UniProt P08684); assay: qHTS Assay for Activators of Cytochrome P450 3A4 (AID 885; active = well fitted curve in the direction sought with a large enough effect; an effect the other way counts as inactive or inconclusive; note: nearly all actives have a fitted effect of over 65% in size); settings: recombinant CYP3A4, Luciferin-PPXE luminescence, 60 min; series mostly up to 57.1 µM
Outline: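 Human CYP3A4 (20 nM) with Luciferin-PPXE at 25 uM (its KM) in 200 mM KPO4; 10 min compound preincubation, then NADPH regeneration and 60 min reaction at RT. Luciferin read by luminescence; normalized to 57 uM ketoconazole full inhibition.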

[11] = qHTS Assay for Lipid Storage Modulators (AID 1519; calls by dose curve); settings: Drosophila S3 cells, BODIPY lipid droplet/cell ratio, laser cytometry, cells loaded with oleic acid; for activity change, negative = inhibition: at 57.5 µM (top of the series)
Outline: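 Cells seeded at 5,000 per well were treated with compounds over a concentration series and loaded with oleic acid (400 uM, as added). Lipid droplet fluorescence (488 nm excitation, 500-530 nm channel) was read by laser-scanning cytometry and normalized to 20 uM Triacsin C.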

[12] = Primary qHTS for small molecule stabilizers of the endoplasmic reticulum resident proteome: Secreted ER Calcium Modulated Protein (SERCaMP) assay (AID 1508630; active = well fitted curve in the direction sought with a large enough effect; an effect the other way counts as inactive or inconclusive; note: % is set by controls: 0 for no effect and ±100 for the full control effect); settings: SH-SY5Y GLuc-SERCaMP (Gaussia luciferase released on ER calcium loss) secretion, thapsigargin, luminescence; series mostly up to 38.4 µM
Outline: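 GLuc-SERCaMP-expressing SH-SY5Y cells, pretreated 16 h with compound, are challenged with thapsigargin to empty ER calcium stores; after 4 h, coelenterazine is added directly to the medium and luminescence is imaged.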

[13] = target: Cytochrome P450 2D6 (Homo sapiens) (UniProt P10635); assay: qHTS Assay for Inhibitors and Substrates of Cytochrome P450 2D6 (AID 891; active = well fitted curve in the direction sought with a large enough effect; an effect the other way counts as inactive or inconclusive; note: potency is the fitted concentration of half-maximal effect; nearly all actives have a fitted effect of over 60% in size); settings: recombinant CYP2D6, luciferin-ME EGE luminescence; series mostly up to 57.1 µM
Cytochrome P450 2D6 (Homo sapiens), sequence (P10635 whole entry, looked up): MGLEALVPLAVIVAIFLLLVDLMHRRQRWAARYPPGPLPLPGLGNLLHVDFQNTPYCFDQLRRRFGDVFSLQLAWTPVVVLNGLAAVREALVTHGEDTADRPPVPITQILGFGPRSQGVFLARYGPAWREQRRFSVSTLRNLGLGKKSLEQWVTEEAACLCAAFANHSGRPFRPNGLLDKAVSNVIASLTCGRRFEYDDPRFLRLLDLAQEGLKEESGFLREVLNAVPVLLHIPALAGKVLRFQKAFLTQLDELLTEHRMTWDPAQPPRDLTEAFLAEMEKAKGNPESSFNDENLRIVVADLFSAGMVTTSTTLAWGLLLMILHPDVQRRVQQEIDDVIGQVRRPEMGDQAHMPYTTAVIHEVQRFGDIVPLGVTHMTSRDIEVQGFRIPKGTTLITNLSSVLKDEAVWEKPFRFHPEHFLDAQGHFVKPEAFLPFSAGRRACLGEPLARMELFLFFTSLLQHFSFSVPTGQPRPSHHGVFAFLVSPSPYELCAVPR
Outline: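 Human CYP2D6 (5 nM) with 30 uM Luciferin-ME EGE (at Km) in 100 mM KPO4, compound preincubated 10 min, then NADPH regeneration system for 60 min at room temperature. Luciferin read by luminescence; normalized to 1.43 uM quinidine.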

[14] = qHTS Assay for Identification of Small Molecule Agonists for Hypoxia Response Element Signaling Pathway (AID 914; active = well fitted activation curve with a large enough effect in the signal ratio, with a control signal flat, not every such curve was filed as active; the % refers to the signal ratio; note: % of control where 0% means no effect); settings: ME-180 (cervical carcinoma) HRE-bla reporter, beta-lactamase ratio, CoCl2, 17 h; activation: stronger effect = higher value
Outline: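 Compounds in a titration series were added to ME-180 reporter cells alongside an EC50 level of CoCl2. After 17 hours, beta-lactamase activity was read as the 460nm/530nm emission ratio of CCF4, giving AC50 values.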

[15] = measured here: cell count channel max response
[16] = measured here: lipid channel max response

N#Cc1cccc(NC(=O)N2CCCC3(CCN(C(=O)c4ccco4)CC3)C2)c1
16.6%: max response [11, 16]
active: Potency [3] 15.8 µM | Potency [8] 3.98 µM | Potency [9] 5.01 µM
5.8%: max response [11, 15]
inactive: Potency [1] > 11.4 µM | activity change, negative = inhibition [2] -14.7% | activity, negative = inhibition [4] -1.77% | Potency [5] > 46 µM | Potency [6] | Potency [7] | Potency [10] | activity change, negative = inhibition [11] 7.75% | outcome [12]

COC(=O)N1CCC2(CC1)CN(c1ccncc1)C2
12.9%: max response [11, 16]
7.79%: max response [11, 15]
inactive: Potency [1] > 11.4 µM | activity change, negative = inhibition [2] 1.61% | Potency [3] | activity, negative = inhibition [4] -7.68% | Potency [5] > 46 µM | Potency [6] | Potency [7] | activity change, negative = inhibition [11] 3.84% | outcome [12]

O=C(c1ccncc1)N1CCC2(CCCN(Cc3ccncc3)C2)CC1
1.67%: max response [11, 15]
8.27%: max response [11, 16]
active: Potency [3] 6.31 µM | Potency [8] 5.01 µM | Potency [9] 5.01 µM | Potency [13] 6.31 µM
inactive: Potency [1] > 11.4 µM | activity change, negative = inhibition [2] -5.21% | activity, negative = inhibition [4] 4.83% | Potency [5] > 46 µM | Potency [6] | Potency [7] | Potency [10] | activation [14] 2.4% | activity change, negative = inhibition [11] 2.08% | outcome [12]

CN1CCC2(CC1)CCN(S(=O)(=O)c1ccccc1)CC2
inactive: Potency [1] > 11.4 µM | activity change, negative = inhibition [2] -4.78% | Potency [3] | activity, negative = inhibition [4] -1.02% | Potency [5] > 46 µM | Potency [6] | Potency [7] | activity change, negative = inhibition [11] -2.86% | outcome [12]
8%: max response [11, 15]
9.03%: max response [11, 16]

COCC(=O)N1CCC2(CCCN(Cc3ccccc3OC)C2)CC1
2.52%: max response [11, 15]
inactive: Potency [1] > 11.4 µM | activity change, negative = inhibition [2] -2.02% | Potency [3] | activity, negative = inhibition [4] 10.7% | Potency [5] > 46 µM | Potency [6] | Potency [7] | activity change, negative = inhibition [11] -6.35% | outcome [12]
0.269%: max response [11, 16]

CC(C)CN1CCC2(CC1)CCN(C(=O)c1cc(C(F)(F)F)cc(C(F)(F)F)c1)CC2
-17.3%: max response [11, 16]
inactive: Potency [1] > 11.4 µM | activity change, negative = inhibition [2] 3.4% | Potency [3] | activity, negative = inhibition [4] 0.414% | Potency [5] > 46 µM | Potency [6] | Potency [7] | activity change, negative = inhibition [11] -2.84% | outcome [12]
-18.2%: max response [11, 15]

CC(C)CN1CCC2(CC1)CCN(C(=O)c1cccn1C)CC2
-4.46%: max response [11, 16]
inactive: Potency [1] > 11.4 µM | activity change, negative = inhibition [2] -13.5% | Potency [3] | activity, negative = inhibition [4] -4.86% | Potency [5] > 46 µM | Potency [6] | Potency [7] | activity change, negative = inhibition [11] 0.342% | outcome [12]
-5.62%: max response [11, 15]
